Where “and” joins values, the source holds several entries; their conditions need not be identical. Equal entries are not always repeated. Some compounds were tested as several samples or in several runs, with calls that do not always agree. Calls of active or inactive are those of the source. Rule for the calls: active = hit-call score of the fitted dose curve at least 0.9, where 1 is the maximum; inactive = score below 0.9.
Test: ATG_GATA_CIS: Attagene CIS-FACTORIAL HepG2 Assay for human GATA Binding Protein (AID 2282944)
Conditions: HepG2 GATA cis-element reporter, Attagene multiplex mRNA; actives raise or lower the signal
Description: ATG_CIS is a cell-based, multiplexed-readout assay that uses HepG2, a human liver cell line, with measurements taken at 24 hours after chemical dosing in a 24-well plate.ATG_GATA_CIS is one of 52 assay component(s) measured or calculated from the ATG_CIS assay. It is designed to make measurements of mRNA induction, a form of inducible reporter, as detected with fluorescence intensity signals by Reverse transcription polymerase chain reaction (RT-PCR) and Capillary electrophoresis technology.Data from the assay component ATG_GATA_CIS was analyzed into 1 assay endpoint. This assay endpoint, ATG_GATA_CIS, was analyzed with bidirectional fitting relative to DMSO as the negative control and baseline of activity. Using a type of inducible reporter, measures of mRNA for gain or loss-of-signal activity can be used to understand the reporter gene at the transcription factor-level as they relate to the gene GATA1. Furthermore, this assay endpoint can be referred to as a primary readout, because this assay has produced multiple assay endpoints where this one serves a reporter gene function. To generalize the intended target to other relatable targets, this assay endpoint is annotated to the dna binding intended target family, where the subfamily is GATA proteins.
Human liver HepG2 cells are transiently transfected with multiple reporter transcription units (MRTUs) in 6-well plates using FuGene 6 reagent (Roche; 3 ml FuGene/1 mg DNA). The MRTU constructs are regulated by a cis-regulating element (promoter). […] A major difference between the CIS and TRANS system is that in CIS activities of endogenous TFs are measured, whereas the TRANS assay evaluates changes in activities of exogenous, chimeric NR-Gal4 proteins. […] At the end of 24 hour incubation, total RNA was isolated using TriZol reagent (Invitrogen). The isolated RNA is then reverse-transcribed using oligo(dT) primer and Mo-MLV reverse transcriptase (Invitrogen) with DNAse I (Ambion) treatment for 30 min. The one-tenth of the produced cDNA was amplified by PCR using Taq DNA polymerase (Invitrogen) and two reporter sequence-specific primers. The PCR products were fluorescently labeled by primer extension with 6-arboxyfluorescein (6-FAM) 5'-labeled reporter sequence-specific primer (2 min at 95 C, 20 s at 68 C and 10 min at 72 C) and these products were digested with 5U of HpaI (New England Biolabs) for 2h at 37 C. The fragments were purified using Qiaquick PCR columns (Qiagen), analyzed on an ABI 3130xL genetic analyzer (Applied Biosystems) with peak positions identified by using a set of X-rhodamine (ROX)-labeled MapMarker1000 molecular weight standards (BioVentures). The raw capillary electrophoresis data was processed using Attagraph software (Attagene).

Row | SMILES | outcome | AC50
1 | CCOc1ccc(NC(C)=O)cc1 | inactive | 
2 | FC(F)(F)c1ccc(Cl)c(Cl)c1 | inactive | 
3 | CCCCCCCCCO | inactive | 
4 | CC(C)(C)C1CCC(O)CC1 (stereo not given) | inactive | 
5 | COc1ccc(N)c(C)c1 | inactive | 
6 | C#C[C@]1(O)CC[C@H]2[C@@H]3CCc4cc(O)ccc4[C@H]3CC[C@@]21C | inactive | 139 µM (active) and 142 µM (active)
7 | CCCCCc1cccc(=O)o1 | inactive | 
8 | CC(=O)Oc1c(C)c(C)c2c(c1C)CC[C@@](C)(CCC[C@H](C)CCC[C@H](C)CCCC(C)C)O2 | inactive | 
9 | CCCC[N+](C)(CCCC)CCCC | inactive | 
10 | O=C(O)CS | inactive | 
11 | N=C1N=C(N)c2ccccc21 | inactive | 
12 | CC(=O)CC(C)(C)C1CCCCC1 | inactive | 
13 | CCC(=O)OC(C)(C)C1CC=C(C)CC1 (stereo not given) | inactive | 
14 | CCOC(=O)COC(=O)c1ccccc1C(=O)OCC | inactive | 
15 | CC1=CCC(C(C)C)=CC1 | inactive | 
16 | OC[C@H]1O[C@@H](O[C@H]2[C@H](O)[C@@H](O)[C@H](O)O[C@@H]2CO)[C@H](O)[C@@H](O)[C@H]1O | inactive | 
17 | OCCN1CCOCC1 | inactive | 
18 | CCn1cc(C(=O)O)c(=O)c2ccc(C)nc21 | inactive | 
19 | CCC(C)COC(=O)CC(C)C (stereo not given) | inactive | 
20 | CC1=CC[C@@H](C(C)(C)O)CC1 | inactive | 

Row | SMILES | outcome | AC50
21 | COc1ccccc1NC(=O)CC(C)=O | inactive | 
22 | CCC(C)(C)c1cc(O)c(C(C)(C)CC)cc1O |  | 27.2 µM (active)
23 | CCCO | inactive | 
24 | [Na+] | inactive | 
25 | CCCCCCCCCCCCCC(=O)OCC | inactive | 
26 | CC(C)Cc1ccc(C(C)C(=O)O)cc1 (stereo not given) | inactive | 
27 | C=COCC1CCC(COC=C)CC1 (stereo not given) | inactive | 
28 | Brc1cc(Br)cc(Br)c1 | inactive | 
29 | Nc1ccn([C@H]2CC[C@@H](CO)O2)c(=O)n1 | inactive | 
30 | CC(C)C(=O)OCC=Cc1ccccc1 | inactive | 
31 | N#CCCNCCC#N | inactive | 
32 | CC(C)(C)c1cc(CCC(=O)OCCSCCOC(=O)CCc2cc(C(C)(C)C)c(O)c(C(C)(C)C)c2)cc(C(C)(C)C)c1O | inactive | 
33 | COC(=O)c1cccc(C(=O)OC)c1 | inactive | 
34 | C=C(C)CCCC(C)CCO (stereo not given) | inactive | 
35 | CCCCN(CCO)CCO | inactive | 
36 | O=S1(=O)CC=CC1 | inactive | 
37 | CC(=O)CCc1ccc(O)cc1 | inactive | 
38 | NC(=O)c1cccnc1 | inactive | 
39 | O=S1(=O)CC(Cl)(Cl)C(Cl)(Cl)C1 | inactive | 

— PubChem BioAssay (EPA / NIEHS)
